Screening data from PubChem BioAssay.
Rows were chosen to be rich in hits. Some 2.9% of all compounds tested hit in one or more screens of this group.
F-actin modifier = cytoskeleton assembly modification. HUVEC TNFa F-actin phalloidin imaging, high content. inhibition, % at 2 µM. actives 0.18% (n = 91,000);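 active = inhibition above the batch mean plus 3 SD and confirmed as a hit by visual image inspection, cut at about 30% in these data, passing the limit was not always enough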
Calb biofilm kill = kills Candida albicans biofilms; C. albicans biofilm + clotrimazole, Alamar Blue; inhibition, % at 6 µM; actives 0.14% (n = 85,000); AID 834;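 active = inhibition above 20%; inactive = inhibition below 20%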;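 note: preformed 24 hr biofilms exposed to compound for 48 hr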
E-sel TNF inh = blocks E-selectin expression induced by TNF alpha; HUVEC TNFa-induced E-selectin immunofluorescence, high content; inhibition, % at 2 µM; actives 0.71% (n = 120,000);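 active = inhibition above the batch mean plus 3 SD, and confirmed as a hit on visual image review, cut at about 43% in these data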
ERa coact pot = ER-alpha (human) coactivator binding potentiation; P03372; TR-FRET ERalpha-LBD/SRC-Cy5 coactivator binding, 2 h; 100 = basal binding, no effect; coactivator binding (% of control), % at 25.6 µM; actives 1.3% (n = 86,000); in the data active = activity above about 200%;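 note: binding measured in presence of low estradiol as agonist stimulus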
Target sequence (P03372 whole entry, looked up, the tested form may be a part): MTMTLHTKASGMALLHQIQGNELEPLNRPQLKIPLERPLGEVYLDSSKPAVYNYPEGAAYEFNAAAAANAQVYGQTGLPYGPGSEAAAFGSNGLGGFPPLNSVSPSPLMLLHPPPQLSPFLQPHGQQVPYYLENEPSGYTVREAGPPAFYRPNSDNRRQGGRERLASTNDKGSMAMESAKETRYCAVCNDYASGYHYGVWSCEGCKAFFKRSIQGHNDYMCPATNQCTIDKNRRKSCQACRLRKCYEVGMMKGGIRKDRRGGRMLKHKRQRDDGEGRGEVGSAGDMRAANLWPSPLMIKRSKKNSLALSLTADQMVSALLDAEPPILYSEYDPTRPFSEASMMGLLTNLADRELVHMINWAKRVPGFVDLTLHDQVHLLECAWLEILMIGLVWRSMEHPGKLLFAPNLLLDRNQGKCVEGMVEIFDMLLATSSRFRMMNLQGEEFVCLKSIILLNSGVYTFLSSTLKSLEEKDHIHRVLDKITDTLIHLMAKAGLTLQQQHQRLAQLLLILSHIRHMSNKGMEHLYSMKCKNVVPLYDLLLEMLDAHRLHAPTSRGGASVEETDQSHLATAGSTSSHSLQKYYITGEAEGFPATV
ERa SRC1 inh = ER-alpha (human) coactivator binding inhibition; P03372; TR-FRET ER-alpha LBD / SRC-1 peptide, estradiol-bound; inhibition, % at 25.6 µM; actives 1.7% (n = 86,000); AID 629; in the data active = inhibition above about 50%
ERb SRC1 inh = blocks coactivator binding to human estrogen receptor beta; Q92731; TR-FRET ER-beta LBD / SRC1-Cy5 peptide binding; receptor agonist-loaded with 1 µM estradiol; actives 1.3% (n = 86,000); inhibition, % at 25.6 µM; AID 633;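 active = compounds whose percent inhibition of the receptor-coactivator binding signal exceeds about 50% in the single-dose screen, limit read from the data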
Hits are given with their value; . = inactive; / = no result shown; [ ] = dose if it differs, or a comment.

SMILES	F-actin modifier	Calb biofilm kill	E-sel TNF inh	ERa coact pot	ERa SRC1 inh	ERb SRC1 inh
O=C(COc1ccc2c(c1)OCO2)Nc1ccc2c(c1)oc1ccccc12	.	.	.	.	51.0[fluorescence artefact?]	.
Clc1ccc(-c2nnc3sc(-c4ccc(Br)o4)nn23)c(Cl)c1	.	/	.	/	/	/
N#Cc1c(-c2ccccc2)cc(-c2ccco2)c(C#N)c1N	.	.	.	.	80	57
Cc1cccc(C)c1NC(=O)CNCC(=O)N(C)C	/	/	.	/	/	/
O=C(O)c1ccc2c(c1)C(=O)N(c1cc(C(=O)O)ccc1Br)C2=O	/	.	.	.	.	.
Cc1ccsc1-c1nc(CN2C[C@@H](C)O[C@@H](C)C2)c(C)o1	/	/	.	/	/	/
CC(C)c1nc(SCC(=O)Nc2c[nH]c(=O)[nH]c2=O)c2cnn(-c3ccccc3)c2n1	/	/	.	/	/	/
CCCCCn1c(CCC(=O)Oc2ccccc2OC)nc2c1c(=O)[nH]c(=O)n2CCCC	.	.	.	.	.	.
CC(C)c1nnc(NC(=O)C2CCN(c3nc4ccccc4s3)CC2)s1	/	.	.	.	67[fluorescence artefact?]	.
CCc1ccc(Nc2nc(N)nc(CSc3nnnn3-c3ccccc3)n2)cc1	.	.	.	312	.	.
C=CCNC(=S)NNC(=O)c1ccc(OCCC)cc1	.	.	.	.	.	.
COc1cc(C2Nc3cccc4cccc(c34)N2)cc(OC)c1O	.	.	.	.	54[fluorescence artefact?]	82[fluorescence artefact?]
CC1CC(C)CN(S(=O)(=O)c2ccc(F)c(C(=O)Nc3ccc(Cl)cc3F)c2)C1 (stereo not given)	.	46	.	.	.	.
O=C(Nc1nccs1)c1nc(-c2ccccc2)n(-c2ccccc2)n1	.	.	43	343	.	.
CCCC(=O)Nc1ccc(-c2nc3cc(C)c(C)cc3o2)cc1	.	.	/	.	69[fluorescence artefact?]	.
O=C(NC(=S)Nc1ccccc1)c1csnn1	.	/	.	/	/	/
CCC(CC)c1nc(NCCC(=O)O)c2ccccc2n1	.	.	.	.	.	.
C=CCNC(=S)NNC(=O)c1ccc(OCC)cc1	.	/	53	/	/	/
Cc1nn(C(CC(=O)O)C(=O)O)c(C)c1Br (stereo not given)	.	.	.	.	.	.
CCOc1ccc(N2CC(C(=O)NCCCN3CCOCC3)CC2=O)cc1 (stereo not given)	.	.	50	.	.	.
C=CCn1nnnc1SCC(=O)Nc1cccc(OC)c1	/	.	.	.	.	.
O=C(NCCCN1CCOCC1)/C(=C/c1ccc(F)cc1)NC(=O)c1ccccc1	/	/	.	/	/	/
CCCSc1nnc(NC(=O)c2sc3nc(-c4cccs4)ccc3c2N)s1	.	/	/	/	/	/
COC(=O)CSc1nnc(CNC(=O)c2cc(OC)cc(OC)c2)n1-c1ccc(F)cc1	/	/	.	/	/	/
O=C(O)C1Nc2c(C(=O)N3CCOCC3)cccc2C2C=CCC12 (stereo not given)	.	.	/	.	70	82
SMILES	F-actin modifier	Calb biofilm kill	E-sel TNF inh	ERa coact pot	ERa SRC1 inh	ERb SRC1 inh
CCC(Sc1ncnc2sc(C)c(C)c12)C(=O)OC (stereo not given)	.	.	.	.	63[fluorescence artefact?]	61
O=C(NCC1CCCO1)c1cc([N+](=O)[O-])ccc1Cl (stereo not given)	/	/	.	/	/	/
C=CCn1c(COc2ccccc2-c2ccccc2)nnc1SCC(=O)NC(=O)NCc1ccco1	.	.	.	.	.	.
O=C(CSc1nnnn1-c1cccc(F)c1)Nc1nc2ccccc2s1	.	.	.	298	55[fluorescence artefact?]	.
Cc1ccc(C(=O)CSc2nnnn2C(C)C)c(C)c1	.	.	.	.	.	.
O=c1c2cccnc2[nH]c(=S)n1CCCN1CCN(c2ccc(F)cc2)CC1	.	.	100	.	.	.
CC(C)(C)c1nn2cnnc2n(/N=C/c2cccc3ccccc23)c1=O	/	/	.	/	/	/
Cc1ccc(/C=N/n2c(=O)c(C(C)(C)C)nn3cnnc23)cc1	/	/	80	/	/	/
Cc1cc(C)cc(-n2nnnc2SCC(=O)Nc2nc(-c3ccc(Cl)cc3)cs2)c1	45	/	.	/	/	/
COc1cc(-c2nc(-c3ccccc3)c(-c3cccs3)[nH]2)cc(OC)c1OC	.	.	/	252	.	.
Cc1nonc1OCC(C)(COc1nonc1C)NC(=O)c1ccccc1	.	.	.	.	.	.
N#Cc1c(N)nc(SCC(=O)OCc2ccccc2)c(C#N)c1-c1ccco1	.	.	.	.	.	.
CCc1nnc(SCC(=O)Nc2ccccc2Cl)nc1CC	/	/	.	/	/	/
C[C@]12CC[C@@H]3c4ccc(O)cc4CC[C@H]3[C@@H]1CC[C@@H]2OC(=O)CCC(=O)O	/	.	/	.	.	.
Cc1c(Br)c([N+](=O)[O-])nn1CCCC(=O)Nc1sc2c(c1C#N)CCC2	/	/	.	/	/	/
COC(=O)c1ccc(S(=O)(=O)N(Cc2cc3cc4c(cc3[nH]c2=O)OCO4)C2CCCCC2)cc1	/	.	/	306	.	.
COc1ccc(N2CCN(C(=O)CN(C)S(=O)(=O)c3cnc[nH]3)CC2)cc1	/	.	.	/	/	/
Cc1ccc2nc(SCC(=O)c3cc(C)n(C)c3C)[nH]c2c1	.	.	.	.	.	.
Cc1ccc(/C=N/n2c(C)nnc2C)o1	/	/	.	/	/	/
CCC1CCCCN1C(=O)Cn1c(=O)n(CCC(=O)NCc2ccco2)c(=O)c2sccc21 (stereo not given)	.	.	.	.	.	.
COc1ccc(NC(=O)c2oc3ccccc3c2C)c(OC)c1	.	.	.	.	.	.
O=[N+]([O-])c1cc(/C=N\Nc2nccs2)ccc1O	.	.	/	.	100.2[fluorescence artefact?]	100.2[fluorescence artefact?]
CCOC(=O)CSc1nnc(N)s1	.	.	.	.	.	.
CCCn1nnc(NC(=O)c2cccc(OCC)c2)n1	.	.	.	.	.	.
CCN(CC)c1ccc(-c2nn3c(-c4ccccc4OC)nnc3s2)cc1	.	.	.	366.0	.	.
SMILES	F-actin modifier	Calb biofilm kill	E-sel TNF inh	ERa coact pot	ERa SRC1 inh	ERb SRC1 inh
O=C(CN1C(=O)C2C3c4ccccc4C(c4ccccc43)C2C1=O)Nc1cccc(C(=O)O)c1 (stereo not given)	/	/	.	/	/	/
O=C(Nc1ccc(-c2nc3ncccc3o2)cc1)c1ccco1	.	.	.	.	.	.
COC(=O)C(NC(=O)C(CC(C)C)NC(=O)C1CCC(C)CC1)C(C)C (stereo not given)	/	.	.	.	.	.
COc1cccc2sc(Nc3nnc(-c4cccs4)o3)nc12	.	.	.	.	.	.
CCOc1ccccc1NC(=O)N1CCC(NC(=O)c2cccc(C)c2)CC1	.	.	.	.	63[fluorescence artefact?]	65[fluorescence artefact?]
O=C(Oc1ccc(-c2cnc3ccccc3n2)cc1)c1ccc(Br)o1	.	.	.	489	.	.
O=C(/C=C/c1ccccc1)N1CCC(Cc2ccccc2)CC1	.	/	92	/	/	/
Cc1cc(C(=O)Nc2sc3c(c2C#N)CCC3)no1	.	.	.	.	53[fluorescence artefact?]	64
N#CC1=C(N)n2c(s/c(=C\c3ccco3)c2=O)=C(C#N)C1c1ccco1 (stereo not given)	.	.	.	.	75[fluorescence artefact?]	67[fluorescence artefact?]
CCCNC(=O)c1ccc(-c2nc3ccccc3s2)s1	.	.	.	.	54	62
C=CCn1c(COc2ccccc2F)nnc1SCC(=O)NC(=O)NCc1ccco1	/	.	/	.	67.2[fluorescence artefact?]	53.7
